This passage reports Potency and activity change, negative = cell killing results from PubChem BioAssay (NCATS).

Values joined by “and” are separate entries in the source; they are usually repeats but may differ in a detail not shown here. Equal entries are not always repeated. Results filed as inconclusive are left out. Values without a mark were called inactive. Active and inactive are the calls of the source. Calls follow the shape of the dose curve; as a rule, active = well fitted curve in the direction sought with a large enough effect; inconclusive = small, poorly fitted or top-dose-only effect, or another doubt; inactive = no such curve, though single readings can be large; an effect the other way counts as inactive or inconclusive.

The nature of experiment [1]: Primary qHTS for inhibitors of nuclear receptor binding SET domain protein 2 (NSD2) in an isogenic RCH-ACV NSD2 p.E1099K mutant (9B) (AID 1645876).
A short description of experiment [2]: Primary qHTS for inhibitors of nuclear receptor binding SET domain protein 2 (NSD2) in an RCH-ACV wild type WT cells (2C) (AID 1645877). Background: Quantitative high-throughput screening tests each substance at several concentrations.
% is scaled to controls: 0 for no effect and ±100 for the full control effect; potency is read from the fitted curve at half-maximal effect.
Also: nearly all actives have a fitted effect of over 70% in size.

Turning to `O=C(NCCCc1ccccc1)c1cccc(-c2cc(O)c3ncccc3c2)c1`, the Potency in experiment [1] was 12.9 µM (active); in experiment [2] it was 3.65 µM (active).
The corresponding values for `C=C1C(=O)O[C@@H]2C3=C(C)CCC[C@]3(C)CC[C@@]12O` are 2.3 µM (active) and 1.29 µM (active).
For the molecule `C=C1C(=O)O[C@@H]2C[C@H](C)C3=CC(=O)[C@H](O)[C@@]3(C)C[C@H]12`, the Potency was 25.8 µM (active) in experiment [1] and 18.3 µM (active) in experiment [2].
The corresponding values for `CC(=O)O[C@H]1CC(C)(C)CC2[C@]13CO[C@@]21CCC2[C@@]4(C)CC[C@H](O[C@@H]5OC[C@H](O[C@@H]6O[C@H](CO)[C@@H](O)[C@H](O)[C@H]6O[C@@H]6OC[C@@H](O[C@@H]7O[C@H](CO)[C@@H](O)[C@H](O)[C@H]7O)[C@H](O)[C@H]6O)[C@H](O)[C@H]5O[C@@H]5O[C@H](CO)[C@@H](O)[C@H](O)[C@H]5O)[C@@](C)(CO)C4CC[C@@]2(C)[C@]1(C)C[C@H]3O` (stereo not given in full) are 1.09 µM (active) and 2.18 µM (active).
On to `CN1c2c(nc(N)[nH]c2=O)NC[C@@H]1CNc1ccc(C(=O)N[C@@H](CCC(=O)O)C(=O)O)cc1`, for which the Potency result in experiment [1] and in experiment [2] was “inactive” each time.
For `C=C1C(=O)OC2C1CCC1(C)C(O)CC=C(C)C21` (stereo not given), the values for the Potency in experiment [1] and in experiment [2] were 18.3 µM (active) and 16.3 µM (active), respectively.
As for `CCc1cccc(CC)c1-n1c(C=C(C)C)c(C(=O)N2CCNCC2)cc(-c2nc(-c3ccc(C(F)(F)F)cc3)cs2)c1=O`, the Potency was 8.93 µM (active) in experiment [1] and 10 µM (active) in experiment [2].
With `CN(C)CCC(CSc1ccccc1)Nc1ccc(S(=O)(=O)NC(=O)c2ccc(N3CCN(Cc4ccccc4-c4ccc(Cl)cc4)CC3)cc2)cc1[N+](=O)[O-]` (stereo not given), the Potency in experiment [1] was 0.916 µM (active); in experiment [2] it was 0.515 µM (active).
As to `C=C1C(=O)OC2/C=C(\COC(C)=O)CC/C=C(\C=O)CC(OC(=O)C(C)CC)C12` (stereo not given), the Potency in experiment [1] is 3.17 µM (active); in experiment [2] it was 2 µM (active).
Turning to `COC(=O)Nc1cc(Nc2cc(NC3CC3)c3ncc(C#N)n3n2)c(Cl)c(N2CCN(C)CC2)c1`, the results for the Potency in experiment [1] and in experiment [2] were 0.742 µM (active) and 0.372 µM (active), respectively.
In the same order, the values of `CCOc1cc(C(C)(C)C)ccc1C1=NC(C)(c2ccc(Cl)cc2)C(C)(c2ccc(Cl)cc2)N1C(=O)N1CCN(CCCS(C)(=O)=O)CC1` (stereo not given) are 0.817 µM (active) and 0.258 µM (active).
The corresponding values for `CC(=O)C1=C(O)C=C2Oc3c(C(C)=O)c(O)c(C)c(O)c3[C@]2(C)C1=O` are “inactive” and “inactive”.
In the same order, the values of `C=C1CCC2C(C)(C(=O)O)CCCC2(C)C1CCC1=CCOC1=O` (stereo not given) are “inactive” and “inactive”.
As to `COc1ccc(C(=O)O[C@H]2C=COC=C3C=C4C(=O)N(C)C(=S)C(=O)N4[C@@H]32)cc1Oc1cc(C=O)ccc1O`, the values for the Potency in experiment [1] and in experiment [2] were 6.32 µM (active) and 2.82 µM (active), respectively.
The corresponding values for `CC(C)(C)NC(=O)[C@H]1CC[C@H]2[C@@H]3CC[C@H]4NC(=O)CC[C@]4(C)[C@H]3CC[C@]12C` are “inactive” and “inactive”.
For the molecule `O=C(Nc1cccnn1)N1CCN(c2nccc(-c3ccc(F)c(F)c3)n2)CC1`, the Potency entry in experiment [1] and in experiment [2] was “inactive” throughout.
As to `Cc1[nH]c2ccccc2c1CCNCc1ccc(/C=C/C(=O)NO)cc1`, the Potency in experiment [1] is 18.3 nM (active) and 52.5 nM (active); in experiment [2], 18.3 nM (active) and 52.5 nM (active).
For the molecule `Cc1sc2c(c1C)C(c1ccc(Cl)cc1)=N[C@H](CC(=O)NCCCCNC(=O)COc1cccc3c1C(=O)N([C@H]1CCC(=O)NC1=O)C3=O)c1nnc(C)n1-2`, the figures for the Potency in experiment [1] and in experiment [2] were 0.23 µM (active) and 0.129 µM (active), respectively.
Turning to `O=C(Nc1ccnc(NC(=O)C2CC2)c1)c1c(Cl)cccc1Cl`, the Potency in experiment [1] and in experiment [2] was 2.95 µM (active) in each case.
On to `CN1C(=O)c2sccc2N(C)c2nc(Nc3ccc(S(N)(=O)=O)cc3)ncc21`, for which the Potency in experiment [1] was 1.05 µM (active); in experiment [2], 0.59 µM (active).
The corresponding values for `COc1ccc(C2(N(C)C(=O)c3ccc(NC(=O)c4ccco4)cc3)CCOCC2)cc1` are “inactive” and “inactive”.
The corresponding values for `C/C=C(/C)C(=O)O[C@H]1[C@H](OC(=O)/C(C)=C\C)[C@@]23C(CC1(C)C)[C@]1(CCC4[C@@]5(C)CC[C@H](O[C@@H]6O[C@H](C(=O)O)[C@@H](O)[C@H](O[C@@H]7O[C@H](CO)[C@H](O)[C@H](O)[C@H]7O[C@@H]7O[C@@H](C)[C@H](O)[C@@H](O)[C@H]7O[C@@H]7OC[C@@H](O)[C@H](O)[C@H]7O)[C@H]6O[C@@H]6O[C@H](CO)[C@H](O)[C@H](O)[C@H]6O)C(C)(C)C5CC[C@@]4(C)[C@]1(C)C[C@H]2O)O[C@H]3O` (stereo not given in full) are 1.22 µM (active) and 2.18 µM (active).
In the same order, the values of `CCn1c(-c2nonc2N)nc2c(C#CC(C)(C)O)ncc(OCC3CCCNC3)c21` (stereo not given) are 1.03 µM (active) and 1.45 µM (active).
With `COc1cc(O)cc(OC2OC(CO)C(O)C(O)C2O)c1` (stereo not given), the Potency result in experiment [1] and in experiment [2] was “inactive” throughout.
Take `C=C(C)C(=O)O[C@H]1C[C@@](C)(O)C2(O)CCC(C)(/C=C3/OC(=O)C(COC)=C31)O2` (stereo not given in full): the values for the Potency in experiment [1] and in experiment [2] were 1.42 µM (active) and 0.713 µM (active), respectively.
In the case of `Cc1[nH]c(/C=C2\C(=O)Nc3ccc(S(=O)(=O)N(C)c4cccc(Cl)c4)cc32)c(C)c1C(=O)N1CCN(C)CC1`, the Potency is 9.16 µM (active) and 5.25 µM (active) in experiment [1]; 7.28 µM (active) and 5.25 µM (active) in experiment [2].
Turning to `COCC(c1ccc(C(F)(F)F)cc1)N1CCN(C2(C)CCN(C(=O)c3c(C)ncnc3C)CC2)CC1C` (stereo not given), the Potency entry in experiment [1] and in experiment [2] was “inactive” each time.
For the molecule `O=S(=O)(NCc1ccccn1)c1ccc(Br)c2ccccc12`, the Potency entry in experiment [1] and in experiment [2] was “inactive” throughout.
Turning to `C=C(C)C1CC(O)C(C)C12CC(O)C1(C)OC1C2O` (stereo not given), the Potency in experiment [1] is 4.59 µM (active); in experiment [2], 3.25 µM (active).
The corresponding values for `COc1ccc(-n2c(SCCCN3C(=O)c4cccc5cccc(c45)C3=O)nnc2-c2ccncc2)cc1` are “inactive” and “inactive”.
Consider `COCCNCc1ccc(-c2cc3nccc(Oc4ccc(NC(=O)C5(C(=O)Nc6ccc(F)cc6)CC5)cc4F)c3s2)nc1`, for which the Potency is 2.9 µM (active) in experiment [1] and 2.63 µM (active) in experiment [2].
Regarding `COc1cc2nc(N3CCN(C(=O)c4ccco4)C4CCCCC43)nc(N)c2cc1OC` (stereo not given), the Potency in experiment [1] is 2.3 µM (active); in experiment [2] it was 3.65 µM (active).
In the same order, the values of `CC(=O)NC(C(=O)O[C@H]1CCC(C)(C)[C@@H]2CC=C3C(=O)OCC3(O)[C@@]12C)C(C)C` (stereo not given in full) are 8.01 µM (active) and 12.7 µM (active).
For `C=C(C)C(=O)O[C@H]1/C(C=O)=C\CC/C(CO)=C/[C@H]2OC(=O)C(=C)[C@@H]2[C@@H]1OC`, the Potency in experiment [1] is 11.3 µM (active); in experiment [2], 2.53 µM (active).
In the same order, the values of `O=c1[nH]cnc2c([C@@H]3N[C@H](CO)[C@@H](O)[C@H]3O)c[nH]c12` are “inactive” and “inactive”.
With `C=C1CC2OC(=O)C(=C)C2C(OC(=O)/C(C)=C\C)CC2(C)OC1=CC2=O` (stereo not given), the Potency in experiment [1] is 2.01 µM (active); in experiment [2], 1.01 µM (active).
As to `COC1CC(=O)C23C(=O)NC(Cc4c[nH]c5ccccc45)C2C(C)C2(C)OC2C3/C=C/CC(C)CC1O` (stereo not given), the Potency in experiment [1] was 3.17 µM (active); in experiment [2], 2.52 µM (active).
`CS(=O)(=O)c1ccc(Oc2cc(F)cc(C#N)c2)c2c1[C@H](O)C(F)(F)C2`: the Potency result in experiment [1] and in experiment [2] was “inactive” throughout.
Turning to `COc1cc(F)c(F)c(Nc2ccc(I)cc2F)c1NS(=O)(=O)C1(CC(O)CO)CC1` (stereo not given), the Potency in experiment [1] is 18.3 µM (active); in experiment [2] it was 25.8 µM (active).
In the same order, the values of `C[C@H](Oc1cc(-c2cnn(C3CCNCC3)c2)cnc1N)c1c(Cl)ccc(F)c1Cl` are 11.5 µM (active) and 12.9 µM (active).
In the case of `CCCCCc1ccc(/C=C/C(=O)Nc2cc(Cl)ccc2C(=O)O)cc1`, the Potency result in experiment [1] and in experiment [2] was “inactive” in each case.
As for `CC(=O)OC1CC(C)C2(CCC3(CC(=O)OC3O)O2)C2(C)CCCC(C)(C)C12` (stereo not given), the Potency result in experiment [1] and in experiment [2] was “inactive” each time.
In the case of `Nc1nc2c(ncn2C2OC3COP(=O)(O)OC3C2O)c(=O)[nH]1` (stereo not given), the Potency entry in experiment [1] and in experiment [2] was “inactive” in each case.
Regarding `CC1(C)CC[C@]2(C(=O)O)CC[C@]3(C)C(=CCC4[C@@]5(C)C[C@@H](O)[C@H](O)C(CO)(CO)C5CC[C@]43C)C2[C@@H]1O` (stereo not given in full), the Potency in experiment [1] and in experiment [2] was 8.93 µM (active) in each case.
As for `CC(O)(C(=O)C1CC1(CO)COC1OC(CO)C(O)C(O)C1O)C1C(O)CC2C3CC=C4CC(O)CC(O)C4(C)C3C(O)CC21C` (stereo not given), the Potency in experiment [1] was 0.342 µM (active); in experiment [2], 0.383 µM (active).
Regarding `COC1=CC(=O)C[C@@H](C)[C@@]12Oc1c(Cl)c(OC)cc(OC)c1C2=O`, the Potency entry in experiment [1] and in experiment [2] was “inactive” throughout.
With `CC(=O)O[C@@]12CO[C@@H]1C[C@H](O)[C@@]1(C)C(=O)[C@H](O)C3=C(C)[C@@H](OC(=O)[C@H](O)[C@@H](NC(=O)OC(C)(C)C)c4ccccc4)C[C@@](O)([C@@H](OC(=O)c4ccccc4)C12)C3(C)C` (stereo not given in full), the Potency in experiment [1] was 0.004 µM (active); in experiment [2], 0.0032 µM (active).
In the case of `CC1(C)CC[C@]2(C(=O)O)[C@H](O)C[C@]3(C)C(=CCC4[C@@]5(C)CC[C@H](O[C@@H]6O[C@H](CO[C@@H]7OC[C@H](O)[C@H](O)[C@H]7O[C@@H]7OC[C@H](O)[C@H](O)[C@H]7O)[C@@H](O)[C@H](O)[C@H]6O)C(C)(C)C5CC[C@]43C)[C@@H]2C1` (stereo not given in full), the Potency in experiment [1] is 4.35 µM (active). For the same molecule, in experiment [2], the activity change, negative = cell killing is -24.5% [at 9.23 µM].
On to `COc1cc(C(C)C)c(Oc2cnc(N)nc2N)cc1I`, for which the Potency in experiment [1] and in experiment [2] was 16.3 µM (active) each time.
`O=C(Nc1nc2cc(C(F)(F)F)cc(NC3CC3)n2n1)c1cccnc1`: the Potency in experiment [1] was 2.3 µM (active); in experiment [2], 1.83 µM (active).
In the same order, the values of `CCCSc1nc(N[C@@H]2C[C@H]2c2ccc(F)c(F)c2)c2nnn([C@@H]3C[C@H](OCCO)[C@@H](O)[C@H]3O)c2n1` are 25.8 µM (active) and 18.3 µM (active).
For the molecule `Nc1nc(NC2CC2)cc(-c2cccc(Cl)c2Cl)n1`, the Potency in experiment [1] is 4.59 µM (active); in experiment [2] it was 2.58 µM (active).
The corresponding values for `CCNC(=O)C#Cc1ccc2c(C(=Nc3ccc(CN(C)C)cc3)c3ccccc3)c(O)[nH]c2c1` are 0.512 µM (active) and 0.0102 µM (active).
The corresponding values for `O=c1cc(NCCCN[C@@H]2CCOc3c(Br)cc(Br)cc32)[nH]c2ccsc12` are 20.5 µM (active) and 20.5 µM (active).
The corresponding values for `O=C(c1c(F)ccc(NS(=O)(=O)N2CC[C@@H](F)C2)c1F)c1c[nH]c2ncc(-c3cnc(C4CC4)nc3)cc12` are 11.8 µM (active) and 11.6 µM (active).
